Screening data deposited in PubChem by Johns Hopkins Ion Channel Center.
KCNQ2 pot – enhances the rat KCNQ2 potassium channel | CHO-K1 KCNQ2, FluxOR thallium flux fluorescence; active compounds read high | B-score at 10 µM | hit rate 0.54% among 310,000 | AID 2239;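 active = fluorescence ratio B-score at least 3 SD of library B-scores, with initial fluorescence B-score within 3 of them, cut at about 5.3 in these data; same plate scores as AID 2156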;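 note: B-score of peak minus minimum over baseline fluorescence ratio after K+ and Tl+ stimulus; positive B-score means potentiation of KCNQ2 with more thallium influx and brighter signal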
Target sequence (O88943 whole entry, looked up): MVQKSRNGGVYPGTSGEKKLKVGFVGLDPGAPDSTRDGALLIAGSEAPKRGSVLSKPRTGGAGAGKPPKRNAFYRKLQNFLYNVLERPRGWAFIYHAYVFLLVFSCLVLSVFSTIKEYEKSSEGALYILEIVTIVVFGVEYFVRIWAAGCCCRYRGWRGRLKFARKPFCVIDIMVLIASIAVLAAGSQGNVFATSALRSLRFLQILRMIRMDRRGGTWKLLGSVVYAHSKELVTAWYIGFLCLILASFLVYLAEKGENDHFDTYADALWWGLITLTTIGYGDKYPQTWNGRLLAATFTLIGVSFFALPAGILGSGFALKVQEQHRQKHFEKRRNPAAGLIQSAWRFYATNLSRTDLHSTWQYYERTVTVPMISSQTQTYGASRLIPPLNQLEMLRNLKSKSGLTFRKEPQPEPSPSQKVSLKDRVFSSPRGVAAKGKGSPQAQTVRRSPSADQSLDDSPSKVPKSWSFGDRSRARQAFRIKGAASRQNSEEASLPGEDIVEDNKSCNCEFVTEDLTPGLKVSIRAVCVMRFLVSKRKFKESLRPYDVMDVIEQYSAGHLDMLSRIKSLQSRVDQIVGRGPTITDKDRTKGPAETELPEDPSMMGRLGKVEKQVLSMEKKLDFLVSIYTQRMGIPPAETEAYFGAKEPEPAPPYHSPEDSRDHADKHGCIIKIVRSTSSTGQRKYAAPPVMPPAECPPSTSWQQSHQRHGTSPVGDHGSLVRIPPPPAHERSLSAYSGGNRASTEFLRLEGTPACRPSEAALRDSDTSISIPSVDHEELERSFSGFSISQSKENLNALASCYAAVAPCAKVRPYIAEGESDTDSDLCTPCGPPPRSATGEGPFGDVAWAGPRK
KCNQ2 inh – KCNQ2 (rat) channel inhibition; CHO-K1 KCNQ2, FluxOR thallium flux, 20 min; active compounds read low; AID 2156; O88943; hit rate 1.1% among 310,000; B-score at 10 µM;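 active = fluorescence ratio B-score at most minus 3 library SDs, with starting brightness B-score within 2 library SDs, cut at about -5.5 in these data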
An asterisk follows results filed as active; i = inactive; . = no result given. A selection: hits, their analogues and other compounds. The true share with any hit is near 1.6%.

SMILES | KCNQ2 pot | KCNQ2 inh
Cc1ccnc(NC(=O)C2CC(=O)N(c3ccc4c(c3)OCCO4)C2)c1 (centres undefined) | 0.68 | i
CCCCc1ccc(NS(=O)(=O)c2cccs2)cc1 | -5.9 | -5.9*
CCOC(=O)CC1(NC(=O)c2cc(COc3c(F)cccc3F)on2)CCCCC1 | -5.7 | -5.7*
COc1cccc(CNC(=O)CSCc2cnn(-c3ccccc3)c2-n2cccc2)c1OC | . | i
CC(C)NC(=O)CC(c1ccccc1)c1cc(Br)ccc1O (centres undefined) | 2.8 | i
CC1CN(c2nc3c(c(=O)n(C)c(=O)n3C)n2Cc2c(F)cccc2Cl)CC(C)O1 (centres undefined) | . | i
Oc1cc(-n2cccn2)c(O)cc1-n1cccn1 | . | i
C=CCn1c(SCc2ccccc2)nc2scc(-c3ccc(C)o3)c2c1=O | 0.16 | i
Clc1ccc(-c2nnc(-c3ccccc3)c(N3CCSCC3)n2)cc1 | -6 | -6*
CC(=O)c1ccc(Nc2ccc(-c3ccccc3F)nn2)cc1 | . | i
C/C(=N\NC(=O)c1ccoc1C)c1cccc2ccccc12 | 12* | i
O=C(Nc1ccccc1Br)c1ccccc1-c1ccccc1 | . | i
Cc1csc(=O)n1CCC(=O)OCC(=O)NNC(=O)c1ccccc1 | . | i
Cc1c(Cl)cccc1NS(=O)(=O)c1cccc2nsnc12 | 0.42 | i
CCn1nc(C)cc1C(=O)Sc1cccc(Cl)c1 | . | i
COC(=O)c1ccc2c(=O)n(CCN3CCOCC3)c(SCC(=O)Nc3ccccc3Cl)nc2c1 | -6.2 | -6.2*
O=C(C1CCC(=O)N(C2CCCC2)C1)N1CCN(c2ccccc2Cl)CC1 (centres undefined) | 0.2 | i
O=C1c2cccc(OCc3ccc(F)cc3)c2CCN1Cc1ccccc1 | -6.5 | -6.5*
O=C(COC(=O)c1nc(Cl)ccc1Cl)NCc1cccs1 | . | i
Cc1cc(C(C)(C)C)oc1C(=O)N(CC(=O)NC1CCCC1)Cc1ccccc1Cl | -6.2 | -6.2*
CCOC(=O)c1cc(C)sc1NC(=O)C(c1ccccc1)c1ccccc1 | -6 | -6*
CC[C@@H]1CC=C[C@H]2[C@H]1C(=O)N(Cc1ccccc1)[C@H]2c1ccc2ccccc2c1 | -5.7 | -5.7*
COc1ccccc1S(=O)(=O)Cc1ccc(C(=O)N2CCN(c3ccc(C)cc3)C(C)C2)o1 (centres undefined) | -6.6 | -6.6*
COC(=O)c1ccc(N2CCN(C)CC2)c(NC(=O)c2cccs2)c1 | 0.65 | i
O=C(NN1C(=O)/C(=C/c2ccc(O)cc2)SC1=S)c1ccccc1O | -6 | -6*
SMILES | KCNQ2 pot | KCNQ2 inh
CC(Oc1ccccc1)C(=O)N1CCN=C1SCc1ccc(F)cc1 (centres undefined) | . | i
CC(=O)Nc1cccc(NC(=O)CS(=O)(=O)c2cn(CC(=O)N3CCCC3)c3ccccc23)c1 | . | i
O=C(NCC(c1ccco1)N1CCc2ccccc2C1)c1cccc([N+](=O)[O-])c1 (centres undefined) | . | i
Cc1cccc(NC(=O)[C@H](Cc2c[nH]c3ccccc23)NC(=O)[C@@H]2Cc3ccccc3CN2)c1 | -6.5 | -6.5*
Cc1ccccc1-n1nc2c(c1NC(=O)c1cc3ccccc3o1)CS(=O)(=O)C2 | -7.6 | -7.6*
CCCOc1ccc(CNC(=S)Nc2ccccc2)cc1Cl | 0.21 | i
COC(=O)C1=CN(CCOC23CC4CC(CC(C4)C2)C3)C=C(C(=O)OC)C1c1ccsc1 | -7.4 | -7.4*
O=C(OCc1ccc([N+](=O)[O-])cc1Cl)c1cnccn1 | . | i
COc1ccc(NC(=O)Cc2ccccc2)cn1 | . | i
CCOc1ccc(S(=O)(=O)NCCC(=O)OCC(=O)c2ccc[nH]2)cc1 | 0.54 | i
Cc1cccc2c1OCC/C2=N\NC(=O)COc1ccccc1 | -7.3 | -7.3*
CCCc1ccc(S(=O)(=O)N2CCN(Cc3ccco3)CC2)cc1 | -5.9 | -5.9*
CC(C)(C)OC(=O)COc1ccc(/C=N/NC(=O)CN2CCCCC2)cc1 | . | i
Cc1ccc(C)c(S(=O)(=O)Nc2ccccc2C(=O)Nc2ccccc2N2CCOCC2)c1 | -6 | -6*
COc1ccc(NC(=O)c2c(-c3c(Cl)cccc3Cl)noc2C)c(OC)c1 | . | i
O=S(=O)(NCCc1ccccc1)c1ccc(Br)cc1 | 0.41 | i
CN(C)S(=O)(=O)c1ccc(N2CCCC2)c(C(=O)OCC(=O)N2CCN(c3ccccc3)CC2)c1 | 1.1 | i
Cc1ccc(-n2nc3c(=O)n(C(C)C(=O)NCc4ccccc4Cl)nc(C)c3c2C)cc1 (centres undefined) | -8.1 | -8.1*
CN(C(=O)COC(=O)C(Cc1ccccc1)NC(=O)c1ccccc1)c1ccccc1 (centres undefined) | -5.7 | -5.7*
CCOC(=O)CN1C(=O)NC(C)(c2ccc(OC(F)F)cc2)C1=O (centres undefined) | . | i
CCOC(=O)c1c(C)[nH]c(C)c1S(=O)(=O)N(C)CC(=O)Nc1cccc(C)n1 | . | i
Cc1ccc(C)c(Nc2nn3c(=O)c4ccc(C(=O)NCc5cccnc5)cc4nc3s2)c1 | 0.89 | i
CC(C)Cn1c(-c2ccco2)csc1=Nc1cccnc1 | -6.3 | -6.3*
COc1ccc(C)cc1NC(=O)C(OC(=O)CNC(=O)c1ccc(Br)cc1)c1ccccc1 (centres undefined) | . | i
CC12CCC(C(=O)Nc3ccc(Cl)cc3)([C@H](Br)C1=O)C2(C)C (some centres undefined) | . | i
SMILES | KCNQ2 pot | KCNQ2 inh
O=C(C[n+]1cc(Br)cc(Br)c1)c1ccc(Cl)cc1 | . | i
COc1ccc(C2NC(=O)c3ccccc3O2)cc1 (centres undefined) | . | i
COC(=O)Cn1c2ccc(OC)cc2c2nc3ccccc3nc21 | -5.7 | -5.7*
CCn1c(-c2cc(-c3ccc(C)cc3)nc3ccccc23)n[nH]c1=S | . | i
O=C(Nc1ccc(OC(F)F)cc1)c1cc(S(=O)(=O)N2CCOCC2)ccc1F | . | i
NC(=O)c1ccc(SCC(=O)OCC(=O)N2CCCC2=O)c([N+](=O)[O-])c1 | 0.56 | i
O=C(O)c1cc(-c2ccc(-c3ccc(F)cc3)o2)nc2ccccc12 | 0.87 | i
CCOC(=O)C1=C(N)OC2=C(C(=O)CC(C)(C)C2)C1C1CCCCC1 (centres undefined) | -7.5 | -7.5*
Cc1ccc(SC(=O)c2c([N+](=O)[O-])c(C)nn2C)cc1 | -5.9 | -5.9*
CC(NC(=O)c1ccc(Br)o1)C1CC2CCC1C2 (centres undefined) | 4.1 | i
O=C(CCn1c(=S)oc2ccccc21)Nc1ccccc1Br | 0.39 | i
Cc1ccc(C)c(S(=O)(=O)N2CCCOC2CNC(=O)C(=O)NCc2ccccc2)c1 (centres undefined) | . | i
CC(C)N=c1cc2n(-c3ccc(Cl)cc3)c3ccccc3nc-2cc1Nc1ccc(Cl)cc1 | -8 | -8*
COc1ccc(C(O)P(=O)(OCCC(C)C)c2ccc(N(C)C)cc2)cc1 (centres undefined) | . | i
c1ccc(Nc2nc(-c3ccccn3)cs2)cc1 | 0.81 | i
COc1nc(NCCc2ccc(OC)c(OC)c2)nc(Nc2ccccc2)n1 | . | i
Cc1c(-c2ccccc2)nc2ccccc2c1C(=O)O | 2.1 | i
CCOC(=O)C1CCCN(C(=O)Cn2nc(C)n3c(cc4c(OC)cccc43)c2=O)C1 (centres undefined) | 0.99 | i
Cc1ccc2c(c1)N(C(=O)CCC(=O)NCc1cccc(Br)c1)CC(C)O2 (centres undefined) | -7 | -7*
O=c1[nH]cnc2scc(-c3ccc(Br)cc3)c12 | 0.84 | i
